Shown are actives, neighbours in structure and some others; about 28% of the full set was active somewhere.
CYP2C9 inhib = human CYP2C9 inhibition. CYP2C9 Supersomes, luciferin-H conversion, luminescence. P11712. 20% of 96,000 active. AID 777. inhibition, % at 5 µM;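 active = blocking of liver enzyme CYP2C9 beyond about 50% at 5 µM, limit read from the data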
Target sequence (P11712 whole entry, looked up): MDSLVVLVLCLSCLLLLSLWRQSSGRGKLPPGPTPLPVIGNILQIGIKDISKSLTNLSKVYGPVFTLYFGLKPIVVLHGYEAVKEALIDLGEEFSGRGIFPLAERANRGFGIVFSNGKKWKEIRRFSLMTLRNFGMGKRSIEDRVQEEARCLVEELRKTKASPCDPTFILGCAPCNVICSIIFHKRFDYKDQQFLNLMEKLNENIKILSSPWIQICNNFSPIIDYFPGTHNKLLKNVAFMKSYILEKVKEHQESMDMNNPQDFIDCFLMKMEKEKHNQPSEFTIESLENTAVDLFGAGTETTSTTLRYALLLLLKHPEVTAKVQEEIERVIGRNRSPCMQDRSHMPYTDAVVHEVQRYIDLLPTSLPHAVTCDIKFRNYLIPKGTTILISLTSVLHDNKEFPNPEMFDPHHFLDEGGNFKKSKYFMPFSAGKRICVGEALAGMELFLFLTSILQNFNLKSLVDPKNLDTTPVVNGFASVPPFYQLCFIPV
CYP2C9 activ = CYP2C9 (human) activation; P11712; recombinant CYP2C9, luciferin-H conversion, luminescence; active compounds read high; factor 1 = untreated enzyme, 0 = blocked; activation factor at 5 µM; 1.4% of 96,000 active; AID 1024;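 active = activation factor of 2 or more for CYP2C9 at a 5 µM dose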;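 note: 0 = sulfaphenazole-blocked wells and 1 = vehicle-only wells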
CYP2C19 inh = blocks human cytochrome P450 2C19. P33261. CYP2C19 Supersomes, luciferin-H EGE luminescence, 30 min. inhibition, % at 5 µM. 21% of 96,000 active;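 active = CYP2C19 inhibition above a set limit at 5 µM in the primary screen, cut at about 50% in these data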;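 note: plate controls were negative control wells for no effect and 2.5 mM tranylcypromine positive control for full effect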
Mac1 fbg enh = enhancers of human CD11b/CD18 binding to fibrinogen. K562 CD11b/CD18 adhesion to fibrinogen, ATPlite luminescence. activation, % at 10 µM. 0.07% of 93,000 active;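 active = 10 µM primary screen giving 50% or more activity, confirmed by 40% or more on retest at that dose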
CD11b adhes inh = CD11b/CD18-fibrinogen binding inhibition; inhibition, % at 10 µM; K562 CD11b/CD18 adhesion to fibrinogen, ATPlite luminescence; Mn2+ added to activate the integrin; 0.54% of 93,000 active; P05107+P11215; AID 1497;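 active = primary inhibition of 50% or more at 10 µM, then 40% or more on retest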
CYP2C19 act = increases human CYP2C19 enzyme activity. P33261. 96,000 tested, under 10 active. recombinant CYP2C19, luciferin-H EGE luminescence; active compounds read high; 0 = fully inhibited enzyme, 1 = untreated enzyme. activation factor at 5 µM;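 active = activation factor of at least 2 at 5 µM in the primary screen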;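 note: 0 = wells with 2.5 mM tranylcypromine and 1 = vehicle-only wells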
* = called active by the depositor; / = not tested or not shown.

SMILES	CYP2C9 inhib	CYP2C9 activ	CYP2C19 inh	Mac1 fbg enh	CD11b adhes inh	CYP2C19 act
O=C(COc1ccc(F)cc1)NCC1CCCO1 (centres undefined)	-32	1.3	-16	-4	-6	1.2
CCOC(=O)C(NC(C)=O)(N1CCc2ccccc2C1)C(F)(F)F (centres undefined)	92*	0.1	75*	-1	1	0.3
COCCNC(=O)C1CC(=O)N(C2CCCC2)C1 (centres undefined)	0	1	-16	/	/	1.2
CCCCCCCc1c(C)nc(N2CCOCC2)[nH]c1=O	74*	0.3	51*	-1	-12	0.5
Cc1cc(C)c(C)c(S(=O)(=O)N2CCN(CC(=O)NC(=O)NCc3ccccc3)CC2)c1C	-30	1.3	-4	0	-9	1
O=C(CCSc1ccc(Cl)cc1)NC12CC3CC(CC(C3)C1)C2	37	0.6	35	-6	3	0.6
Fc1ccc(C(c2nnnn2Cc2ccccc2)N2CCSCC2)cc1 (centres undefined)	4	1	8	2	1	0.9
CCOc1cccc2cc(C(=O)N3CCc4ccccc43)c(=O)oc12	-140	2.4*	-9	2	-2	1.1
CCCC(C)NC(=O)c1ccc(OCc2ccc(Cl)cc2)c(OC)c1 (centres undefined)	/	/	/	5	-7	/
COc1cccc(NC(=O)CSCc2n[nH]c(=O)[nH]2)c1	-3	1	-6	2	-2	1.1
O=c1c2[nH]c3cccc(Cl)c3c2ncn1Cc1ccncc1	52*	0.5	58*	-8	-1	0.4
Cc1ccc(-c2nnn(CC(=O)N(c3ccccc3)C(C(=O)NCC3CCCO3)c3ccc(Cl)cc3)n2)cc1 (centres undefined)	88*	0.1	62*	/	/	0.4
O=C(c1ccco1)N1CCN(c2nnc(-c3ccccc3)c3ccccc23)CC1	4	1	58*	0	-39	0.4
Cc1cccc(N2CCN(C(=O)c3ccncc3)CC2C)c1 (centres undefined)	49	0.5	100*	-6	-11	0
CCOC(=O)c1c(NC(=O)CSc2nc3c(c(=O)n(C)c(=O)n3C)n2CC)sc(C)c1C	90*	0.1	52*	17	11	0.5
c1ccc(-n2ncc3c(N4CCCCC4)ncnc32)cc1	82*	0.2	83*	-6	59*	0.2
O=C(COC(=O)c1ccccn1)Nc1ncc(C(F)(F)F)cc1Cl	20	0.8	35	-2	-4	0.7
CN1C(=O)c2ccccc2Sc2ccc(NC(=O)NC3CC3)cc21	31	0.7	-5	/	/	1
Cc1c(C(=O)NCc2ccccc2Cl)oc2c1C(=O)CCC2	19	0.8	15	4	-24	0.8
COc1ccccc1Nc1nc(N)nc(CN2CCN(c3ccccc3F)CC2)n1	17	0.8	7	/	/	0.9
CC(=O)Cc1nsc(NC(=O)c2ccc(COc3ccccc3)o2)n1	57*	0.4	19	1	-15	0.8
COc1ccc(S(=O)(=O)Nc2cccc(NC(C)=O)c2)cc1	30	0.7	95*	-3	17	0
Cc1ccc(OC(=O)CCC(=O)N2CCc3ccccc32)cc1	-18	1.2	-1	-1	9	1
CSc1nc(C)cc(OCC#N)n1	-23	1.2	12	-3	-7	0.9
CCn1cc(NC(=O)Nc2ccccc2C(=O)OC)c(C(N)=O)n1	-2	1	-9	13	-26	1.1
SMILES	CYP2C9 inhib	CYP2C9 activ	CYP2C19 inh	Mac1 fbg enh	CD11b adhes inh	CYP2C19 act
Cc1cc(C)c(S(=O)(=O)c2ccccc2)c(OC(=O)c2c(Cl)cc(Cl)cc2Cl)n1	44	0.6	53*	-1	22	0.5
CS(=O)(=O)N1CCCC(C(=O)N2CCc3ccccc3C2)C1 (centres undefined)	2	1	13	1	-1	0.9
O=C(CCCOc1ccc(Cl)cc1Cl)Nc1cccnc1	52*	0.5	72*	-3	6	0.3
C=CCOc1c2ccc(C(=O)NCCc3ccc(C)cc3)cc2nn1C	20	0.8	13	/	/	0.9
Cc1ccc(Cl)cc1N1CCN(S(=O)(=O)c2ccc3c(c2)oc(=O)n3C)CC1	97*	0	12	-2	-10	0.9
COc1cccc(N2CCN(CC(=O)Nc3nc4c(s3)CC(C)CC4)CC2)c1 (centres undefined)	53*	0.5	40	7	11	0.6
COC(=O)c1ccc(OC(=O)c2ccc(OC)c(OC)c2)c(OC)c1	11	0.9	17	-2	1	0.8
O=C(Cc1ccc(-c2ccccc2)cc1)NCCN1CCOCC1	42	0.6	72*	-6	-5	0.3
COc1ccc(CCN(C(=O)c2cccc(F)c2)C2CC(=O)N(c3ccc(OC)cc3)C2=O)cc1 (centres undefined)	53*	0.5	67*	4	-12	0.3
O=C(NCC1CCCO1)C1CCN(S(=O)(=O)c2cccc3cccnc23)CC1 (centres undefined)	-62	1.6	-4	-7	7	1
COc1ccc(NC(=O)CSc2nc3c(c(=O)[nH]2)CCC3)cc1OC	28	0.7	14	2	0	0.9
COc1ccc(OC)c(C(c2nnnn2C2CCCC2)N2CCN(c3ccccc3F)CC2)c1 (centres undefined)	94*	0.1	95*	8	-10	0.1
CCNC(=O)NC(=O)CSc1nc2ccccc2n1CC(C)C	8	0.9	28	1	-3	0.7
O=C(NCc1ccccn1)C1CC(c2ccc(F)cc2)=NO1 (centres undefined)	0	1	20	-1	-39	0.8
CCOC(=O)c1c(C)c(C(=O)N2CCCCCC2)c(C)n1C	-6	1.1	27	/	/	0.7
O=C(O)CCc1ccc(S(=O)(=O)NCCc2ccccc2)cc1	2	1	-16	-4	5	1.2
Cc1ccc(S(=O)(=O)N2CCN(C(=O)CCC(=O)OCC(=O)Nc3cccc(C#N)c3)CC2)cc1	75*	0.3	78*	-2	6	0.2
Nc1nnc(SCC(=O)c2ccc3ccccc3c2)s1	38	0.6	78*	1	-23	0.2
CCOc1ccc(NC(=O)COC(=O)Cc2ccc(S(=O)(=O)N3CCOCC3)s2)cc1	48	0.5	23	5	-27	0.8
CCOc1ccc(C(O)C(CN2CCOCC2)c2ccccc2)cc1 (centres undefined)	1	1	29	5	20	0.7
CCc1ccccc1N(C(=O)c1cccs1)C1C=CS(=O)(=O)C1 (centres undefined)	14	0.9	71*	/	/	0.3
O=C1CCCc2ccccc2N1Cc1cccc(Cl)c1	72*	0.3	84*	/	/	0.2
COc1ccc(N2C(=O)[C@@H]3Cc4ccccc4CN3C2=O)cc1	-3	1	-5	-1	-5	1.1
O=c1oc2cc(Cl)ccc2n1CSc1nc2ccccc2s1	67*	0.3	74*	5	2	0.3
CCN(CC(=O)NCc1ccc(F)cc1)CC(O)COCc1cccc(OC)c1 (centres undefined)	67*	0.3	67*	1	-7	0.3

Screening results as filed in PubChem BioAssay.
